SMN2 splice enh – increases expression of the SMN2 splice variant | HEK293 SMN2-luciferase splicing reporter, luminescence, 30-36 h | Potency, µM (series often up to 46.1 µM), hits mostly activators | hit rate 2.8% among 210,000; also: nearly all actives have a fitted effect of over 55% in size
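qHTS luciferase splicing reporter: luminescence rises when SMN2 exon 7 is included in transfected HEK293 cells. Compound exposure lasted 30-36 h at 37C, with 4.5 mM final sodium butyrate as control, followed by a ONE-Glo read.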
FLuc counter – inhibits or activates purified firefly luciferase, miR-21 counter-screen; purified FLuc, Km substrates, luminescence inhibition; Potency, µM (highest dose often 57.5 µM), usual class: inhibitors; hit rate 6.9% among 360,000; P08659; also: nearly all actives have a fitted effect of over 55% in size
Target sequence (P08659 whole entry, looked up): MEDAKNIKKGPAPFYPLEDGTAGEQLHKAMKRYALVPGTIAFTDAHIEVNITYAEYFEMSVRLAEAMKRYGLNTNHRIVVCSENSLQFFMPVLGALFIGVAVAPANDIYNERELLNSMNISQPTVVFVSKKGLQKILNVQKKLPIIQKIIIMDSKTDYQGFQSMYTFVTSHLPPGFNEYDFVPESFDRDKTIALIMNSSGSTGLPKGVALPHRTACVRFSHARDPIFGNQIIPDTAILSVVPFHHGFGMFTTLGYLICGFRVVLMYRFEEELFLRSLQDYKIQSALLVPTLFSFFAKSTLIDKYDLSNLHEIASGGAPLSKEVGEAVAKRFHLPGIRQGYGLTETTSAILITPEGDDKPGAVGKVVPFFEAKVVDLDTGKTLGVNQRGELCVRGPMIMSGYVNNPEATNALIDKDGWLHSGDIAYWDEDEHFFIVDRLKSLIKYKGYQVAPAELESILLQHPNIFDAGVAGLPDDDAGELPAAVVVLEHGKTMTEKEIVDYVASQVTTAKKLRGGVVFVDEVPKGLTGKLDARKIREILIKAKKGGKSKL
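Purified P. pyralis luciferase (10nM final) with 10uM D-luciferin and 10uM ATP (Km levels) in 50mM Tris acetate pH 7.5, 10mM Mg acetate, 0.01% Tween-20, 0.05% BSA; qHTS 6-point titration, ~60 µM downward; luminescence read.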
Rab9 prom act – Rab9 promoter activation; Huh7 Rab9 promoter-luciferase reporter, luminescence, 24 h; hit rate 2.8% among 320,000; Potency, µM (titrated, usually from 9.22 µM), hits mostly activators; also: nearly all actives have a fitted effect of over 60% in size
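Cells were plated at 1500 per well in reduced-serum medium with 10% FBS and left 2 h. Compound in DMSO was then added for 24 h at 37 °C. Reporter signal was read by luminescence after 10 min with luciferase detection reagent.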
NPC1 prom act – NPC1 promoter activation; Huh7 NPC1 promoter luciferase reporter, 24 h; Potency, µM (highest dose often 9.22 µM), most hits filed as activators; hit rate 2.4% among 320,000; AID 485313; also: nearly all actives have a fitted effect of over 60% in size
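Compounds in DMSO were transferred onto Huh7 NPC1-luciferase reporter cells pre-incubated 2 h; after 24 h at 37 °C, Amplite reagent was dispensed and luminescence recorded 10 min later.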
ELG1 repair inh – inhibitors of ELG1-dependent DNA repair in HEK293T cells; HEK293T ELG1-luciferase reporter, luminescence, 16 h; DNA damage induced by 5-fluorouridine; Potency, µM (titrated, usually from 46.1 µM), hits mostly inhibitors; hit rate 2.3% among 330,000; AID 504467; also: nearly all actives have a fitted effect of over 55% in size
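Overnight (16 hr) co-exposure of 2,000 cells/well to 5-fluorouridine and compound at 37 °C preceded detection. Luciferase was quantified via ONE-Glo luminescence; loss of signal denotes inhibition.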
ELG1 genotox – genotoxicity induction in ELG1-luciferase HEK293T cells | HEK293T ELG1-luciferase reporter, luminescence, 16 h | hit rate 1.3% among 330,000 | AID 504466 | Potency, µM (titrated, usually from 46 µM), hits mostly activators; also: nearly all actives have a fitted effect of over 60% in size
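HEK293T cells expressing luciferase-tagged ELG1 were treated with compound or DMSO for 16 hr at 37°C. Luciferase activity was then read after 30 min with ONE-Glo at room temperature; rising signal flags genetic stress.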
Large screens that a line does not name were inactive. Most compounds without a hit are left out; they make up all but 9.2% or so of the library. Calls follow the shape of the dose curve; as a rule, active = well fitted curve in the direction sought with a large enough effect; inconclusive = small, poorly fitted or top-dose-only effect, or another doubt; inactive = no such curve, though single readings can be large; an effect the other way counts as inactive or inconclusive.

O=C(N/N=C/c1ccc2cccnc2c1)c1ccco1	FLuc counter 6µM, Rab9 prom act 0.89µM, NPC1 prom act 1.4µM, ELG1 repair inh inconclusive, ELG1 genotox 2.1µM (no result: SMN2 splice enh)
O=C(O)C1CCC(N2C(=O)C3C4CCC(C4)C3C2=O)CC1 (stereo not given)	none (no result: SMN2 splice enh)
O=C(Nc1ccc(F)cc1F)c1noc2c1CCC2	SMN2 splice enh inconclusive, FLuc counter 15.1µM, Rab9 prom act inconclusive, NPC1 prom act inconclusive, ELG1 repair inh inconclusive
Cc1ccc(NC(=O)c2c(C)oc3ncnc(N4CCCCC4)c23)c(C)c1	none (no result: SMN2 splice enh, Rab9 prom act, NPC1 prom act, ELG1 repair inh, ELG1 genotox)
O=C(N/N=C/c1cccc(O)c1)c1ccc(-n2cnnn2)cc1	none (no result: SMN2 splice enh)
Nc1ncnc(Nc2ccccn2)c1[N+](=O)[O-]	ELG1 repair inh inconclusive
O=c1c2[nH]c3ccc(F)cc3c2ncn1C1CCCCC1	Rab9 prom act 4µM, NPC1 prom act inconclusive, ELG1 repair inh inconclusive
COc1ccc(NC(=S)c2ccc3ccccc3n2)cc1	FLuc counter 13µM, Rab9 prom act 4µM, NPC1 prom act 3.2µM, ELG1 repair inh inconclusive, ELG1 genotox inconclusive (no result: SMN2 splice enh)
C/C(=N\NC(=O)c1c(Cl)c(C)nn1C)c1cccc(NC(=O)COc2ccc(Cl)cc2)c1	FLuc counter 8.5µM, NPC1 prom act inconclusive, ELG1 repair inh 16µM
CC(C)(C)n1[nH]c2c3c(ccc2c1=O)C(=O)c1ccccc1C3=O	SMN2 splice enh inconclusive
O=C(NCC(c1cccnc1)N1CCc2ccccc21)C(=O)Nc1ccccc1F (stereo not given)	none (no result: SMN2 splice enh, Rab9 prom act, NPC1 prom act, ELG1 repair inh, ELG1 genotox)
O=C(c1cn(-c2ccccc2)nc1-c1cccs1)N1CCN(c2ccccn2)CC1	FLuc counter 3.8µM, ELG1 repair inh inconclusive
CSc1ccc(/C=C2\C(=N)N3N=C(CC(=O)N4CCOCC4)SC3=NC2=O)cc1	FLuc counter inconclusive (no result: SMN2 splice enh)
O=c1oc2ccccc2c(Nc2cc3ccccc3cc2O)c1[N+](=O)[O-]	FLuc counter 12µM, Rab9 prom act inconclusive, NPC1 prom act inconclusive, ELG1 repair inh inconclusive (no result: SMN2 splice enh)
CC(=O)c1ccc(NC(=O)c2ccc(C)c(Br)c2)cc1	SMN2 splice enh 11µM, FLuc counter 6µM, Rab9 prom act 0.79µM, NPC1 prom act 2.5µM, ELG1 repair inh inconclusive, ELG1 genotox inconclusive
O=C(CN1CCN(Cc2ccc(Cl)cc2)C1=O)NCCN1CCCC1	none
CC(=O)N1CCN(c2ccccc2NC(=O)c2cc3ccccc3o2)CC1	ELG1 repair inh 15µM (no result: SMN2 splice enh)
Cc1ccc(Nc2cc(C)c(C#N)c3nc4ccccc4n23)cc1Cl	none (no result: Rab9 prom act, NPC1 prom act, ELG1 repair inh, ELG1 genotox)
COCCn1c(=O)[nH]c2cc(C(=O)NCc3ccccc3Cl)ccc2c1=O	SMN2 splice enh 3.98µM (no result: Rab9 prom act, NPC1 prom act, ELG1 repair inh, ELG1 genotox)
O=C1/C(=C/c2ccncc2)CCc2ccccc21	FLuc counter 8.5µM (no result: SMN2 splice enh)
CN(CC(=O)Nc1sc2c(c1C#N)CCCCC2)Cc1nc2ccccc2c(=O)[nH]1	ELG1 repair inh 23.1µM
Cc1cc(-c2cccs2)n[nH]1	none
CCOc1ccc(CN(C)C(=O)c2ccc3ccccc3n2)cc1	Rab9 prom act inconclusive (no result: SMN2 splice enh)
CCc1ccc(C(=O)COC(=O)C(Cc2c[nH]c3ccccc23)NC(=O)c2ccc(Br)cc2)cc1 (stereo not given)	none (no result: SMN2 splice enh, Rab9 prom act, NPC1 prom act, ELG1 repair inh, ELG1 genotox)
Cc1cc(Cl)ccc1OCC(=O)Nc1nc(N)nc(N)n1	none (no result: FLuc counter, Rab9 prom act, NPC1 prom act, ELG1 repair inh, ELG1 genotox)
CCOC(=O)c1c(C)c(C(=O)NCCc2ccccc2)c(C)n1C	SMN2 splice enh 16µM, FLuc counter inconclusive, Rab9 prom act 3.5µM, NPC1 prom act inconclusive, ELG1 repair inh inconclusive, ELG1 genotox inconclusive
CCCCN=C(C)c1c(O)c2ccccc2oc1=O	SMN2 splice enh inconclusive, FLuc counter 19µM, Rab9 prom act 4µM, NPC1 prom act inconclusive, ELG1 repair inh inconclusive, ELG1 genotox inconclusive
Cc1c(CCNC(=O)Cc2ccccc2)sc2nc(-c3ccc(F)cc3)nn12	none (no result: SMN2 splice enh, Rab9 prom act, NPC1 prom act, ELG1 repair inh, ELG1 genotox)
CCOc1ccc2nc(SCC(=O)Nc3ccc4c(c3)OCCO4)[nH]c2c1	FLuc counter 17µM
CN=c1scc(-c2cccs2)n1/N=C/c1ccccc1O	FLuc counter 0.17µM, ELG1 repair inh 5.2µM
COc1ccc(CNC(=O)/C=C/c2ccccc2[N+](=O)[O-])cc1	none
O=C(/C=C/c1ccccc1[N+](=O)[O-])Oc1ccccc1	FLuc counter 6.7µM (no result: SMN2 splice enh)

Screening results as filed in PubChem BioAssay.
